Assay outcomes: PubChem BioAssay, Fisher Drug Discovery Resource Center
mcGAS RapidFire: blocks mouse cGAS cGAMP production; Q8C6L5; recombinant mouse cGAS, cGAMP by RapidFire MS; inhibition, % at 12.5 µM; 130,000 compounds, 0.18% hits; AID 1259397;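 active = inhibition of cGAS enzyme activity at or above 60%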;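 note: enzyme stimulated by 45 bp dsDNA with ATP and GTP substrates; cGAMP share of summed cGAMP plus half ATP and half GTP signals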
Target sequence (Q8C6L5 whole entry, looked up): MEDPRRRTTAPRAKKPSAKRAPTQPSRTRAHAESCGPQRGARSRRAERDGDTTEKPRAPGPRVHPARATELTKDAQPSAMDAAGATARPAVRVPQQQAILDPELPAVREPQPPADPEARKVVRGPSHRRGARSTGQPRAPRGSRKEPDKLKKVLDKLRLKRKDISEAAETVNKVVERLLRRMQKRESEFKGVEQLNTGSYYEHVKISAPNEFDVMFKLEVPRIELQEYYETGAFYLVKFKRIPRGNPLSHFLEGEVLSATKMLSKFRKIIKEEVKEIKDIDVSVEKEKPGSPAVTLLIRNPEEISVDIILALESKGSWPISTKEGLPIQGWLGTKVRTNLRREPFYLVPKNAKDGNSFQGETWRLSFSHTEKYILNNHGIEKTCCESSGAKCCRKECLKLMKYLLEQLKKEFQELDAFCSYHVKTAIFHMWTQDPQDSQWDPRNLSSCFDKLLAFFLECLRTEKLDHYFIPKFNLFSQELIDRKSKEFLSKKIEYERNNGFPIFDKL
Starred values were filed as active, the others as inactive; ! = a repeat was not active. The entries come from a sample that favours hits as a whole.

SMILES	mcGAS RapidFire
O=C(O)COc1ccccc1	7
CC(C)CC12CN3CCN(CC(C3)/C1=N\O)C2	3
Cc1nc2ccc(N)cc2c(=O)n1-c1ccccc1	-4
C#CCCN1CCN(C(=O)Cc2cc(C)[nH]n2)CC1	2
Cc1ccc(-c2cc(CN3CCC4(C3)CN(C)C(=O)O4)on2)cc1 (centres undefined)	-15
Cc1ccc(Cn2cccc(C(=O)Nc3ccc(S(N)(=O)=O)cc3)c2=O)cc1	-5
Oc1ccc(C2=CCN(CC(O)c3cc(F)ccc3F)CC2)cc1 (centres undefined)	-7
Cc1ccc(C[N+]23CCN(CC2)CC3)cc1	-5
O=c1c2ccccc2[se]n1-c1ccccc1	94*
O=C(O)COc1ccc(Cl)cc1Cl	96*
O=C(O)COc1cc(Cl)c(Cl)cc1Cl	98*
CC(CCCC(C)(C)O)NC1CCCC(C)(C)C1 (centres undefined)	5
O=C(O)c1ccccc1-c1c2cc(Br)c(=O)cc-2oc2[c]([Hg])c(O)c(Br)cc12	99*!
COc1cc(Br)c(CCN)cc1OC	10
COc1cncc(-c2cccc3c2CCNC3)c1	3
O=c1c(O)c(-c2ccc(O)c(O)c2)oc2c(O)c(O)cc(O)c12	93*
Cn1ccc(C(=O)Nc2ccc(C#N)c(C(F)(F)F)c2)cc1=O	-7
O=C(c1cc([N+](=O)[O-])c[nH]1)C(Cl)(Cl)Cl	-9
Cc1ccc2nc(C)c3c(c2c1)OCN(CC1CCCO1)C3 (centres undefined)	23
C=C1N=C(c2cc3ccc(C)cc3[nH]c2=O)NO1	2
O=[N+]([O-])c1ccc(O)c(Cl)c1	9
Cc1ccc2nc(CCNC(C)C)[nH]c2c1	-21
COc1ncc(CN2CC[C@@]3(O)CCCC[C@H]3C2)cn1	-5
O=C(Nc1ccc(F)cc1F)N1CCCC1	-7
Cc1ccc(F)cc1C(=O)N1C[C@H](c2ccccc2)[C@@H]2[C@H]1C1CCN2CC1	-5
SMILES	mcGAS RapidFire
O=[N+]([O-])c1ccc(O)c([N+](=O)[O-])c1	96*
CC1(C(=O)N2C[C@@H](c3cccc(F)c3F)[C@@H]3[C@H]2C2CCN3CC2)CC1	0
CCC(O)Cn1cc(C2=CCN(CC3CC3)CC2)cn1 (centres undefined)	-30
CCCCCCOC(=O)C1CN1C(CC)C(=O)OC (centres undefined)	-16
CCCCCCC(C)OC(=O)COc1ccc(Cl)cc1Cl (centres undefined)	-8
CC(C)Oc1ccc(NP(=O)(Oc2ccccc2)Oc2ccccc2)cc1	-4
CN1CCNC(=O)C12CCN(C(=O)Cc1ccccn1)CC2	-17
Brc1ccc(C2CC(c3cccnc3)=Nc3ncnn32)cc1 (centres undefined)	-5
CC(=O)OCC1=C(C(=O)O)N2C(=O)[C@@H](NC(=O)CCCC(N)C(=O)O)C2SC1 (some centres undefined)	73*!
O=C(Cc1ccsc1)N1CCCC(N2CCN(Cc3ccc4c(c3)OCO4)CC2)C1 (centres undefined)	-4
